From the supplement of paper PMC10849652
About 8,800 targets were measured; listed, in parts, are those with a hit and a random draw of the rest. About 0.5% of all pairs of compound and target were hits.

UniProt Q9H270, sequence (Q9H270 whole entry, looked up): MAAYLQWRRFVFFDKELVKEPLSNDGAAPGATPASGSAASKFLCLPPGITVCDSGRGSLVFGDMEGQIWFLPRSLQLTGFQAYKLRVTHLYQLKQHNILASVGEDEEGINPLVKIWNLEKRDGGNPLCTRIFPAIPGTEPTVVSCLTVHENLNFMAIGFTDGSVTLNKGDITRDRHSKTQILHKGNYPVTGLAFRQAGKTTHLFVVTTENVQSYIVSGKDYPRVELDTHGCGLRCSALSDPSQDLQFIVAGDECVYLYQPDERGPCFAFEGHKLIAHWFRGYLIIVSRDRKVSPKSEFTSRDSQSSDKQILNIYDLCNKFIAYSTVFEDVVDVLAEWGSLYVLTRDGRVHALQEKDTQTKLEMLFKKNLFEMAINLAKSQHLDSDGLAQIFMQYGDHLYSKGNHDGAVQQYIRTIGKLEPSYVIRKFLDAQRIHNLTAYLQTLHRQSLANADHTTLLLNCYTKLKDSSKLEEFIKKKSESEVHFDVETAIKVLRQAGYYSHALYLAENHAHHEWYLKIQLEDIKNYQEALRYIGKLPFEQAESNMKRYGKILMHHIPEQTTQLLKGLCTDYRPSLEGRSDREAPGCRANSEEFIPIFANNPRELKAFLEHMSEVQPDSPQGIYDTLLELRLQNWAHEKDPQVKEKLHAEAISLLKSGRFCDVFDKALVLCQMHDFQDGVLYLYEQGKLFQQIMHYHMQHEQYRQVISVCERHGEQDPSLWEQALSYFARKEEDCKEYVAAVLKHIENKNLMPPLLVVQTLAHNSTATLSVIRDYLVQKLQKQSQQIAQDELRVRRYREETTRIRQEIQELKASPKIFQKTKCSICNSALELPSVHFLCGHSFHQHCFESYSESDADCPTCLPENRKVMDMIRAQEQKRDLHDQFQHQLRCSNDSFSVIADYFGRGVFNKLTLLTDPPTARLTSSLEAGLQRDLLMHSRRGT
UniProt Q93008, sequence (Q93008 whole entry, looked up): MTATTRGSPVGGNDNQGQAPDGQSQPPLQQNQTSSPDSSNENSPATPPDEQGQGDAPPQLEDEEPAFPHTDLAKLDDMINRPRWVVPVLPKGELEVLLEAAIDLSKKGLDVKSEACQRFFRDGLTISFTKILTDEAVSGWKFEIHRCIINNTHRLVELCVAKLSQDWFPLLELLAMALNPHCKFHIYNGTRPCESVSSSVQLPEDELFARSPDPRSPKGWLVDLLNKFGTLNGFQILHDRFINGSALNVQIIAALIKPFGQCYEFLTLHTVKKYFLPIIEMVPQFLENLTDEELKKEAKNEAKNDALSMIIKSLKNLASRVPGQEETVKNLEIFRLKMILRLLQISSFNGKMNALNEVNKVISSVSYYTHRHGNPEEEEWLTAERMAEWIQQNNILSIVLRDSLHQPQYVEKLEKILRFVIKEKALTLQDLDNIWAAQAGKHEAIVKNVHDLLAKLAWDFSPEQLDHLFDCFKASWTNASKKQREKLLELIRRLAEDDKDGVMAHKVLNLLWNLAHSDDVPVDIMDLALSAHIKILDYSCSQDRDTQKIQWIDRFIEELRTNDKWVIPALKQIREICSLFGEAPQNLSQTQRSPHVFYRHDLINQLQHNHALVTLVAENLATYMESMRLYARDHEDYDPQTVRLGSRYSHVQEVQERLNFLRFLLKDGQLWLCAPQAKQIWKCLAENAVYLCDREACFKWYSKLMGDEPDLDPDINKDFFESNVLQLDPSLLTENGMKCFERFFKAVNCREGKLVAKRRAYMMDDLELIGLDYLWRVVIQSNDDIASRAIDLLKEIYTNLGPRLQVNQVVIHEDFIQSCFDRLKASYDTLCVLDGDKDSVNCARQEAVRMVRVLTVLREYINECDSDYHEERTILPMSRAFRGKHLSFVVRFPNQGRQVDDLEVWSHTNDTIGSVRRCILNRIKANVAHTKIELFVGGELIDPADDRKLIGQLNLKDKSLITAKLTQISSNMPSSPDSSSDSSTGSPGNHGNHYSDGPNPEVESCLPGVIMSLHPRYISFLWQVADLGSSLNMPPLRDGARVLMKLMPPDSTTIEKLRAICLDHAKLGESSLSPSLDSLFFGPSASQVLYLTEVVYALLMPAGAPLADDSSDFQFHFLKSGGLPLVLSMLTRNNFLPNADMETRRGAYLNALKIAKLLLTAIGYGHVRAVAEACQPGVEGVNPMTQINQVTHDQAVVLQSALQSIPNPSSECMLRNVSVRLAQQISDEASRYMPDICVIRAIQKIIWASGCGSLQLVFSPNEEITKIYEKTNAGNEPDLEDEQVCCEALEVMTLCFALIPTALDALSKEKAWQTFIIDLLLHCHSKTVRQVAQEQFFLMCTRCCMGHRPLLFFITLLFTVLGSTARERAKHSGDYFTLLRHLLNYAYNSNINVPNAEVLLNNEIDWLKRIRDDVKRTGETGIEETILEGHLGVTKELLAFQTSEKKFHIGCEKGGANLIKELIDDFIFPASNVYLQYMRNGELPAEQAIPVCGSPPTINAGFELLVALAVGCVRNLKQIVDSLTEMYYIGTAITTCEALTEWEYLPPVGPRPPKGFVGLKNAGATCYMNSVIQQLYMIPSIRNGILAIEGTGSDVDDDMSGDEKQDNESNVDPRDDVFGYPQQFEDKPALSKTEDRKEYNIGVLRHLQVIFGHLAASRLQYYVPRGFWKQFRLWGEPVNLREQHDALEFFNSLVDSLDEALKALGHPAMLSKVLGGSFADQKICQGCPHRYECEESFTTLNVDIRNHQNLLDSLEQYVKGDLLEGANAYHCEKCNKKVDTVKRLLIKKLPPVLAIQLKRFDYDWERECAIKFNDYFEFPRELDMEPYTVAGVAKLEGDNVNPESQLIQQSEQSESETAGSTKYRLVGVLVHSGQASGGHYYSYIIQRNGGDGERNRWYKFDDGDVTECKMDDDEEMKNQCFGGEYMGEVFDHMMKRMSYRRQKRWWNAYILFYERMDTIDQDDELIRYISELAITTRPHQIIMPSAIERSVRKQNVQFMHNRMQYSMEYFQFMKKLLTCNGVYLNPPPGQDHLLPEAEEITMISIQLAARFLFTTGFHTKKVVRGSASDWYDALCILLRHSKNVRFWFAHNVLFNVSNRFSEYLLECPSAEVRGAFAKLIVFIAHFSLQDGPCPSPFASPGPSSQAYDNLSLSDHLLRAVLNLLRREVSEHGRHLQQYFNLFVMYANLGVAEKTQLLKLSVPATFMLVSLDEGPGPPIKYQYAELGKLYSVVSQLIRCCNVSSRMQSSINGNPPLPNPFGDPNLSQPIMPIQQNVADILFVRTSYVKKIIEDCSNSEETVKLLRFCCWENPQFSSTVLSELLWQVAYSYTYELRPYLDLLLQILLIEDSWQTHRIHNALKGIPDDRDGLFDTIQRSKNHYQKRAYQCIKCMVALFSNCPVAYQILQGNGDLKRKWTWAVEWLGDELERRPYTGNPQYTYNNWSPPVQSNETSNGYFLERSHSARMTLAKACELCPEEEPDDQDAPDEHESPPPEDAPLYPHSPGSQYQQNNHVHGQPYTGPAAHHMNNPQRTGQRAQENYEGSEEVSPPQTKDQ
UniProt Q99986, sequence (Q99986 whole entry, looked up): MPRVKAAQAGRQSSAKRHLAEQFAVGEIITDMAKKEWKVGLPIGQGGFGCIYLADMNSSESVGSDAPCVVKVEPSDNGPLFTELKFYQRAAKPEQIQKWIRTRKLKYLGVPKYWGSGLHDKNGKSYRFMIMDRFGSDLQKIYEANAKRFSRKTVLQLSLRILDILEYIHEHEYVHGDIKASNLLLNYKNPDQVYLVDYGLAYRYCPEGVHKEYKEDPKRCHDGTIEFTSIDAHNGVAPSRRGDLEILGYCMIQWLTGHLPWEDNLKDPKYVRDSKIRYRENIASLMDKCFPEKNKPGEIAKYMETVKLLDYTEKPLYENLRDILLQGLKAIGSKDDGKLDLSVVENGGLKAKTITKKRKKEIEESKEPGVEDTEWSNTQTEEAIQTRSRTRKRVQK
UniProt Q9HCS7, sequence (Q9HCS7 whole entry, looked up): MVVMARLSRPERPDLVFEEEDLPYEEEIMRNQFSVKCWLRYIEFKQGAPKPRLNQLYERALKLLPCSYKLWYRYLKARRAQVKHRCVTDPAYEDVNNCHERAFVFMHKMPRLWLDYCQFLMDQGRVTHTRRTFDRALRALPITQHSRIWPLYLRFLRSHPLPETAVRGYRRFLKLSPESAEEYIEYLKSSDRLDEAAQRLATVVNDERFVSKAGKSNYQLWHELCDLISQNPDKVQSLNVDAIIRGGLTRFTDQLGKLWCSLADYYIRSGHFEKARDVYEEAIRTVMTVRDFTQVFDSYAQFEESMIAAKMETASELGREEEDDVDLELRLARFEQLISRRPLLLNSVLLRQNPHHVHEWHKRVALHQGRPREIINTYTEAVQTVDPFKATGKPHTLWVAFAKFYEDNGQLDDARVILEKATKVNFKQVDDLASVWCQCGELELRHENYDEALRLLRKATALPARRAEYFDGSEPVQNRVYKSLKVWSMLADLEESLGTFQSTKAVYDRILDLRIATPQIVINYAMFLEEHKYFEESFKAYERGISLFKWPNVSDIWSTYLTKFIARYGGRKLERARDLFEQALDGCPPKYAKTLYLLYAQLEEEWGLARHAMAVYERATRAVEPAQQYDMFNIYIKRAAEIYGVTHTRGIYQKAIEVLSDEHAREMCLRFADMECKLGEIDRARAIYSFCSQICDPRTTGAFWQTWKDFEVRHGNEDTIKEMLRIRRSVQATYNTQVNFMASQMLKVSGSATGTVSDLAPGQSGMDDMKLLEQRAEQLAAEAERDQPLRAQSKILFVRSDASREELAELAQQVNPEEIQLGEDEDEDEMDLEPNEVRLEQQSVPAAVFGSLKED
UniProt Q86U90, sequence (Q86U90 whole entry, looked up): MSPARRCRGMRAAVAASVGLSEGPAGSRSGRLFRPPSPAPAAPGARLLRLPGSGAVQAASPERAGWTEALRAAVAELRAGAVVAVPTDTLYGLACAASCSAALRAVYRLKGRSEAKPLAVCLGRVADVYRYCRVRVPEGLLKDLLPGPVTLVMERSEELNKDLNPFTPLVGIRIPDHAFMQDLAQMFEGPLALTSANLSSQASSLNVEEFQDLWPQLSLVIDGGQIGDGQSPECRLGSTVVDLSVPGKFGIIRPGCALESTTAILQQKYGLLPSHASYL

The targets below were run with C1=CC=C2C(=C1)C3=NNC4=CC=CC(=C43)C2=O (assay: log2 fold change, soluble protein after heating vs DMSO (PISA); higher = thermal stabilisation; K562 lysate, 10 uM; active = over 0.2 and 3.5 SD of the protein, either way, in both replicates (recomputed)).
In short: (§1)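 The values are log-two fold changes in thermal stability compared with solvent controls and come from duplicates. They were obtained by TMTpro 16plex LC-MS/MS, with channel sums equalised, on the supernatant after 21,000xg for 90 min. That supernatant came from crude K562 extract at 1 mg/mL protein treated with 10 μM compound for 30 min, heated for 3 min across 48°C-58°C, pooled and brought to 0.5% NP-40 at 4°C.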
With WDR3 (UniProt Q9UNX4) the log2 fold change was 0.026 (inactive).
USP8 (UniProt P40818) was tested, and the log2 fold change was -0.028 (inactive).
For ZFPM1 (UniProt Q8IX07), the log2 fold change was 0.021 (inactive).
VRK2 (UniProt Q86Y07) was tested, and the log2 fold change was 0.064 (inactive).
In the case of WDR91 (UniProt A4D1P6), the log2 fold change is reported as 0.019 (inactive).
With WDR20 isoform 7 (UniProt Q8TBZ3) the log2 fold change was -0.016 (inactive).
In the case of YRDC (UniProt Q86U90), the log2 fold change is reported as 0.081 (inactive).
For UQCRC2 (UniProt P22695), the log2 fold change was 0.013 (inactive).

What follows are targets tested with C1CCN(C1)C(=O)NC2=CC=CC(=C2)NC3=NC=C(C(=N3)NCCC4=CN=CN4)Br in the same assay as above.
In short: as §1
For USP9X (UniProt Q93008), the log2 fold change was -0.005 (inactive).
With ZMYM1 (UniProt Q5SVZ6) the log2 fold change was 0.043 (inactive).
With ZNF598 isoform 3 (UniProt Q86UK7) the log2 fold change was -0.036 (inactive).
VAV1 (UniProt P15498) was tested, and the log2 fold change was -0.004 (inactive).
WDR7 (UniProt Q9Y4E6) was tested, and the log2 fold change was 0.018 (inactive).
With VPS11 (UniProt Q9H270) the log2 fold change was 0.003 (inactive).
With ZNF318 (UniProt Q5VUA4) the log2 fold change was 0.023 (inactive).
In the case of VAC14 (UniProt Q08AM6), the log2 fold change is reported as 0.006 (inactive).
VPS41 (UniProt P49754) was tested, and the log2 fold change was -0.025 (inactive).
For ZNHIT6 (UniProt Q9NWK9), the log2 fold change was 0 (inactive).
ZZEF1 (UniProt O43149) was tested, and the log2 fold change was -0.011 (inactive).
In the case of VPS16 (UniProt Q9H269), the log2 fold change is reported as 0.03 (inactive).
For ZHX1 (UniProt Q9UKY1), the log2 fold change was -0.119 (inactive).
With ZC3H13 (UniProt Q5T200) the log2 fold change was -0.016 (inactive).
With VRK1 (UniProt Q99986) the log2 fold change was 0 (inactive).
For VPS54 (UniProt Q9P1Q0), the log2 fold change was -0.019 (inactive).
WDR45 isoform 2 (UniProt Q9Y484) was tested, and the log2 fold change was 0.041 (inactive).
For XAB2 (UniProt Q9HCS7), the log2 fold change was 0.071 (inactive).
YTHDF3 (UniProt Q7Z739) was tested, and the log2 fold change was -0.04 (inactive).
For XPO6 (UniProt Q96QU8), the log2 fold change was -0.007 (inactive).
For WRB (UniProt O00258), the log2 fold change was 0.051 (inactive).
XPOT (UniProt O43592) was tested, and the log2 fold change was -0.004 (inactive).
In the case of VPS18 (UniProt Q9P253), the log2 fold change is reported as -0.017 (inactive).
In the case of WDR3 (UniProt Q9UNX4), the log2 fold change is reported as 0.007 (inactive).
With USP8 (UniProt P40818) the log2 fold change was -0.014 (inactive).
ZFPM1 (UniProt Q8IX07) was tested, and the log2 fold change was 0.031 (inactive).
With VRK2 (UniProt Q86Y07) the log2 fold change was 0.064 (inactive).
WDR91 (UniProt A4D1P6) was tested, and the log2 fold change was -0.011 (inactive).
In the case of WDR20 isoform 7 (UniProt Q8TBZ3), the log2 fold change is reported as -0.05 (inactive).
With YRDC (UniProt Q86U90) the log2 fold change was -0.065 (inactive).
In the case of UQCRC2 (UniProt P22695), the log2 fold change is reported as -0.001 (inactive).

Each target was assayed with C1CN(CCC1(CC2=CC=C(C=C2)Cl)N)C3=NC=NC4=C3C=CN4 in the same assay as above.
In short: as §1
With USP9X (UniProt Q93008) the log2 fold change was -0.013 (inactive).
In the case of ZMYM1 (UniProt Q5SVZ6), the log2 fold change is reported as 0.025 (inactive).
With ZNF598 isoform 3 (UniProt Q86UK7) the log2 fold change was -0.002 (inactive).
In the case of VAV1 (UniProt P15498), the log2 fold change is reported as -0.002 (inactive).
With WDR7 (UniProt Q9Y4E6) the log2 fold change was 0.042 (inactive).
With VPS11 (UniProt Q9H270) the log2 fold change was -0.002 (inactive).
For ZNF318 (UniProt Q5VUA4), the log2 fold change was 0.004 (inactive).
With VAC14 (UniProt Q08AM6) the log2 fold change was 0.015 (inactive).
For VPS41 (UniProt P49754), the log2 fold change was 0.049 (inactive).
In the case of ZNHIT6 (UniProt Q9NWK9), the log2 fold change is reported as 0.014 (inactive).
In the case of ZZEF1 (UniProt O43149), the log2 fold change is reported as -0.009 (inactive).
VPS16 (UniProt Q9H269) was tested, and the log2 fold change was 0.023 (inactive).
For ZHX1 (UniProt Q9UKY1), the log2 fold change was 0.026 (inactive).
With ZC3H13 (UniProt Q5T200) the log2 fold change was -0.043 (inactive).
With VRK1 (UniProt Q99986) the log2 fold change was 0.02 (inactive).
For VPS54 (UniProt Q9P1Q0), the log2 fold change was -0.079 (inactive).
WDR45 isoform 2 (UniProt Q9Y484) was tested, and the log2 fold change was -0.005 (inactive).
In the case of XAB2 (UniProt Q9HCS7), the log2 fold change is reported as -0.014 (inactive).
With YTHDF3 (UniProt Q7Z739) the log2 fold change was 0.036 (inactive).
XPO6 (UniProt Q96QU8) was tested, and the log2 fold change was -0.028 (inactive).
WRB (UniProt O00258) was tested, and the log2 fold change was -0.064 (inactive).
For XPOT (UniProt O43592), the log2 fold change was 0.025 (inactive).
In the case of VPS18 (UniProt Q9P253), the log2 fold change is reported as 0.053 (inactive).
In the case of WDR3 (UniProt Q9UNX4), the log2 fold change is reported as -0.04 (inactive).
In the case of USP8 (UniProt P40818), the log2 fold change is reported as 0.006 (inactive).
ZFPM1 (UniProt Q8IX07) was tested, and the log2 fold change was -0.01 (inactive).
With VRK2 (UniProt Q86Y07) the log2 fold change was 0.196 (inactive).
WDR91 (UniProt A4D1P6) was tested, and the log2 fold change was -0.007 (inactive).
With WDR20 isoform 7 (UniProt Q8TBZ3) the log2 fold change was 0.092 (inactive).
YRDC (UniProt Q86U90) was tested, and the log2 fold change was 0.006 (inactive).
In the case of UQCRC2 (UniProt P22695), the log2 fold change is reported as 0.019 (inactive).

These targets were tested with C1COCCN1CCN2C3=CC=CC=C3N=C2NC(=O)C4=CC(=CC=C4)[N+](=O)[O-] [IRAK-1-4 Inhibitor I] in the same assay as above.
In short: as §1
For USP9X (UniProt Q93008), the log2 fold change was 0.022 (inactive).
With ZMYM1 (UniProt Q5SVZ6) the log2 fold change was -0.008 (inactive).
For ZNF598 isoform 3 (UniProt Q86UK7), the log2 fold change was 0.029 (inactive).
For VAV1 (UniProt P15498), the log2 fold change was -0.009 (inactive).
WDR7 (UniProt Q9Y4E6) was tested, and the log2 fold change was 0.01 (inactive).
For VPS11 (UniProt Q9H270), the log2 fold change was -0.031 (inactive).
For ZNF318 (UniProt Q5VUA4), the log2 fold change was 0.012 (inactive).
For VAC14 (UniProt Q08AM6), the log2 fold change was 0.024 (inactive).
VPS41 (UniProt P49754) was tested, and the log2 fold change was -0.008 (inactive).
For ZNHIT6 (UniProt Q9NWK9), the log2 fold change was 0.003 (inactive).
With ZZEF1 (UniProt O43149) the log2 fold change was 0.017 (inactive).
VPS16 (UniProt Q9H269) was tested, and the log2 fold change was 0.025 (inactive).
For ZHX1 (UniProt Q9UKY1), the log2 fold change was -0.055 (inactive).
For ZC3H13 (UniProt Q5T200), the log2 fold change was 0.007 (inactive).
With VRK1 (UniProt Q99986) the log2 fold change was -0.02 (inactive).
With VPS54 (UniProt Q9P1Q0) the log2 fold change was 0.036 (inactive).
For WDR45 isoform 2 (UniProt Q9Y484), the log2 fold change was -0.012 (inactive).
With XAB2 (UniProt Q9HCS7) the log2 fold change was 0.004 (inactive).
In the case of YTHDF3 (UniProt Q7Z739), the log2 fold change is reported as 0.12 (inactive).
For XPO6 (UniProt Q96QU8), the log2 fold change was 0.003 (inactive).
WRB (UniProt O00258) was tested, and the log2 fold change was 0.101 (inactive).
For XPOT (UniProt O43592), the log2 fold change was 0.016 (inactive).
In the case of VPS18 (UniProt Q9P253), the log2 fold change is reported as -0.034 (inactive).
In the case of WDR3 (UniProt Q9UNX4), the log2 fold change is reported as -0.02 (inactive).
USP8 (UniProt P40818) was tested, and the log2 fold change was -0.019 (inactive).
ZFPM1 (UniProt Q8IX07) was tested, and the log2 fold change was 0.077 (inactive).
In the case of VRK2 (UniProt Q86Y07), the log2 fold change is reported as 0.049 (inactive).
In the case of WDR91 (UniProt A4D1P6), the log2 fold change is reported as -0.013 (inactive).
With WDR20 isoform 7 (UniProt Q8TBZ3) the log2 fold change was 0.026 (inactive).
YRDC (UniProt Q86U90) was tested, and the log2 fold change was -0.02 (inactive).
For UQCRC2 (UniProt P22695), the log2 fold change was 0.014 (inactive).
